Rows were chosen to be rich in hits. Some 12% of all compounds tested hit in one or more screens of this group.
Shiga toxin inh: inhibitors of Shiga toxin in Vero cells. inhibition, % at 38.7 µM. AID 2315. Vero cells, Shiga toxin protein synthesis inhibition reporter. 290,000 compounds, 9.2% hits; in the data active = inhibition mostly above about 28%, no sharp cut-off; inactive = mostly below about 43%
Marburg entry inh: Marburg virus entry inhibition | 300,000 compounds, 1.8% hits | AID 540276 | Marburg virus pseudotyped entry inhibition, cell reporter | Potency, µM (titrated, usually from 37.8 µM), usual class: inhibitors; calls by dose curve; tested in HEK293 cells
LASV entry inh: inhibitors of Lassa virus binding or cell entry; Lassa virus pseudotype entry inhibition, cell reporter; Potency, µM (series often up to 37.9 µM), hits mostly inhibitors; 300,000 compounds, 1.2% hits; calls by dose curve; tested in HEK293 cells; also: nearly all actives have a fitted effect of over 50% in size
Cycloheximide cs: affects cycloheximide protein synthesis inhibition readout, counter-screen; cell reporter, cycloheximide protein synthesis inhibition counterscreen; max response, %; 300,000 compounds, 12% hits; in the data active = max response mostly above about 13%, no sharp cut-off; inactive = mostly below about 14%; also: read at 38.3 µM for the half of the compounds with a filed dose
A number is an active result; . = inactive; ? = inconclusive; / = no result shown.

SMILES	Shiga toxin inh	Marburg entry inh	LASV entry inh	Cycloheximide cs
O=C(CNc1cc(S(=O)(=O)N2CCOCC2)ccc1N1CCCC1)N1CCc2ccccc21	.	.	.	.
O=C(CN1CCc2ccccc2C1)Nc1ccc(Br)cc1	.	.	.	.
O=C(CCn1cnc2ccccc2c1=O)Nc1ccc2c(c1)OCCO2	73.4	.	.	14.4
CCOC(=O)C1CCCN(C(=O)c2ccc3c(c2)N(Cc2ccccc2F)C(=O)c2ccccc2S3=O)C1 (centres undefined)	/	.	.	/
O=C(CN1CCCC1=O)NC1CCCc2c1cnn2-c1cc(F)cc(F)c1 (centres undefined)	.	.	.	22.4
COc1ccccc1CN(C)C(=O)c1cc(C)nc2ccccc12	.	11µM	.	.
CS(=O)(=O)N1CCc2cc(C(=O)Nc3ccccc3Cl)ccc21	.	.	?	27
COc1cc(C(=O)NCCSc2ccccc2)cc(OC)c1OC	.	.	.	.
O=C(NNc1cc(C(F)(F)F)nc2ccccc12)Nc1cccc(Cl)c1	.	?	?	.
COC(=O)CN(C)C(=O)c1cccc(OC2CCN(S(=O)(=O)N(C)C)CC2)c1	.	.	.	.
O=C(CCSCCC(=O)NN=Cc1cccc(Cl)c1)NN=Cc1cccc(Cl)c1	/	.	.	/
O=C(NCCCc1ccccc1)Nc1ccccc1	.	.	.	.
Cc1ccc(C(=O)NCc2ccc(Cl)cc2)o1	.	.	.	.
O=C(NCC1(N2CCCCC2)CCCCC1)c1ccc(NS(=O)(=O)c2ccccc2)cc1	/	.	.	/
CCOC(=O)c1sc(NC(=O)CSc2nccc(C)n2)nc1C	.	/	/	.
CCOc1ccc(CN(C)C(=O)[C@H](Cc2ccccc2)NC(=O)OCc2ccccc2)cc1OC	.	4.5µM	8.9µM	.
O=C(O/N=C1\CCS(=O)(=O)c2sccc21)c1ccc(F)cc1	78	.	.	37
Cc1cc2n(n1)CCCN2C(=O)Nc1ccc(F)c(Cl)c1	/	/	.	/
O=C(N/N=C/c1ccc(Br)s1)c1c[nH]c2ccccc12	68.4	.	.	46.0
O=C(CSC1=Nc2ccccc2C2=NC(Cc3c[nH]c4ccccc34)C(=O)N12)NC1CCCCC1 (centres undefined)	.	.	?	.
COc1cccc(C(=O)NCCS(=O)(=O)NCCc2ccccc2)c1	/	?	.	/
CCOCCCNC(=O)C(c1ccc(C)cc1)N(Cc1ccc2c(c1)OCO2)C(=O)c1ccccc1O (centres undefined)	/	?	.	/
CCN(CC)/C(=N\S(=O)(=O)c1ccc(F)cc1)c1ccccc1	.	.	?	.
Oc1ccc(Cl)cc1C1=NNC(c2ccc(Cl)cc2)C1 (centres undefined)	30.8	.	.	29.5
COCCn1c(SCc2nc3ccccc3s2)nc2ccccc21	147	.	.	37
SMILES	Shiga toxin inh	Marburg entry inh	LASV entry inh	Cycloheximide cs
Brc1ccc(-c2ccc(/C=N/Nc3nncc(-c4ccccc4)n3)o2)cc1	.	.	.	.
FC(F)(F)Oc1ccc(NC2=NCCCS2)cc1	39	/	/	33
CCc1[nH]nc(C(=O)N2CCCC(Nc3cccc(F)c3)C2)c1C (centres undefined)	66	.	.	31
O=C(c1ccccc1)c1cccc(NC(=O)c2ccco2)c1	60	.	.	24
CC1=C[C@@H](COCc2ccccc2)O[C@@]2(C1)C(=O)N(CC1CC1)c1ccccc12	/	.	/	/
COc1ccc(NC(=O)c2c(C)noc2-c2snnc2C)cc1	.	10µM	?	.
O=C(N/N=C\c1ccccn1)c1ccccc1O	120.2	?	.	32.7
COC(=O)C1=CN(Cc2ccc(OC)c(OC)c2)C=C(C(=O)OC)C1c1cccc(F)c1	.	/	/	.
COc1cc(Cl)ccc1OCc1cc(C(=O)N2CCCCCCC2)no1	84.5	/	/	43.0
Cn1ccnc1SCC(=O)Nc1cccc(C(F)(F)F)c1	.	.	.	.
COc1ccc(/C=N/NC(=O)c2cc(O)c(O)c(O)c2)cc1Cn1cc([N+](=O)[O-])cn1	.	/	/	.
CCCc1cc(=O)oc2cc(OCC(=O)Nc3cc(C)on3)ccc12	.	.	.	.
O=C(CN1C(=O)CCC1=O)Nc1nc(-c2cccs2)cs1	.	.	.	.
O=C(CSc1nc2ccccc2o1)Nc1ccc(N2CCOCC2)c(Cl)c1	81	?	.	53
Cc1ccc(NC(=O)COc2ccccc2C(=O)Nc2ccccc2)cc1Cl	.	.	.	.
C=C(C)n1c(=O)n(Cc2ccccc2C)c2ccccc21	.	/	/	.
CSc1nnc(-c2sc(-c3ccccc3)nc2C)n1C	.	.	.	12
Oc1ccccc1N=Nc1ccccc1O	194	/	/	94
CC12COC3(C(=O)Nc4ccc5ccccc5c4)CC1CCC32C (centres undefined)	122.1	?	?	35.4
N#C/C(=C\c1cn(Cc2cccc(F)c2)c2ccccc12)C(=O)NCc1ccco1	27.8	?	.	24.6
COc1ccc(CC(=O)N/N=C/c2cccs2)cc1OC	.	.	/	.

Screening data: PubChem BioAssay, National Center for Advancing Translational Sciences (NCATS)
